Results filed as inconclusive are left out. Calls of active or inactive are those of the source. Unless noted, calls come from the whole dose curve; as a rule, active = well fitted curve in the direction sought with a large enough effect; inconclusive = small, poorly fitted or top-dose-only effect, or another doubt; inactive = no such curve, though single readings can be large; an effect the other way counts as inactive or inconclusive.
How the values were obtained:
[1] = biological target: Lysosomal acid glucosylceramidase (Homo sapiens) (UniProt P04062); experiment: Glucocerebrosidase-p2 (AID 348; in the data active = potency below about 10 µM; note: potency is the fitted concentration of half-maximal effect); settings: purified GBA, blue fluorogenic substrate, 40 min
Chain of Lysosomal acid glucosylceramidase (Homo sapiens) (P04062 whole entry, looked up): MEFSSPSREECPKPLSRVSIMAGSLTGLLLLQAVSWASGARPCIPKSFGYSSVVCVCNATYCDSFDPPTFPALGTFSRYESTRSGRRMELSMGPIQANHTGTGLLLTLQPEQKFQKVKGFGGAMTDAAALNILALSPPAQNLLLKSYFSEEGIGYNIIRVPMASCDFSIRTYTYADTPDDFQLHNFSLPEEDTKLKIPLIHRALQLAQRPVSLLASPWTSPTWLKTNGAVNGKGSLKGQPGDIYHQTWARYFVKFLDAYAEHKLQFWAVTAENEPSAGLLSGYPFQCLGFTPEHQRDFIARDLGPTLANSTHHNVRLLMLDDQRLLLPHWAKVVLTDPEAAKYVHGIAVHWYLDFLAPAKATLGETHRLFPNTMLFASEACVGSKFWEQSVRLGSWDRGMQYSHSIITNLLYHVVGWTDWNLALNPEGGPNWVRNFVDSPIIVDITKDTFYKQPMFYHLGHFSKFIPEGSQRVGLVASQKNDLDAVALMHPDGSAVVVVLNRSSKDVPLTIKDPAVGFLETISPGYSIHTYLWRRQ
Method in brief: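 Compounds titrated from 0.6 nM upwards against 0.2 nM enzyme in pH 5.9 citric acid/KH2PO4, taurocholate, tween-20; blue fluorogenic substrate 80 uM, 40 min room temperature, stopped and read Ex 365/Em 440 for AC50.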

[2] = AP1 Signaling Pathway (AID 357; active = well fitted curve in either direction with a large enough effect, not every such curve was filed as active; note: % is set by controls: 0 for no effect and ±100 for the full control effect); settings: ME-180 AP-1-bla reporter, EGF-induced, beta-lactamase ratio, 5 h; at 7.69 µM (top of the series) unless noted
Method in brief: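 AP-1-bla ME-180 cells with beta-lactamase reporter under AP-1 response element, stimulated with EC50 EGF; compounds titrated, 5 hours at 37 degrees Celsius. CCF4 read at 460/530 nm ratio; positive and negative modulators judged by AC50.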

[3] = biological target: Cytochrome P450 1A2 (Homo sapiens) (UniProt P05177); experiment: p450-cyp1a2 (AID 410; calls by dose curve;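 note: -100% = full effect of reference inhibitor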); settings: recombinant CYP1A2, luciferin-ME demethylation, luminescence; series mostly up to 11.4 µM
Chain of Cytochrome P450 1A2 (Homo sapiens) (P05177 whole entry, looked up): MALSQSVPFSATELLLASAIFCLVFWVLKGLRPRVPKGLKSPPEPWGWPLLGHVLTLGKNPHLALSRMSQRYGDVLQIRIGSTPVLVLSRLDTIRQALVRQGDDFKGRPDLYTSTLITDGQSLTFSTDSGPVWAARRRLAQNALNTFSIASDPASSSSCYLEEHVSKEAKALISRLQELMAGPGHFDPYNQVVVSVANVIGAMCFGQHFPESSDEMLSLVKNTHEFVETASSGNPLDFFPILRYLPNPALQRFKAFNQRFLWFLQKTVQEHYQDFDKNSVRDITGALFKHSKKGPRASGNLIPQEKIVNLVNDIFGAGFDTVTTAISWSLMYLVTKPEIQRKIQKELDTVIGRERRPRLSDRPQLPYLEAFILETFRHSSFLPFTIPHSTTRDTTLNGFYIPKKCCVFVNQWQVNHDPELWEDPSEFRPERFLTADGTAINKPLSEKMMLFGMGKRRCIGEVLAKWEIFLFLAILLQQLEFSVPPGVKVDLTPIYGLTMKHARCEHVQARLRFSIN
Method in brief: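 20nM CYP1A2 with 100uM Luciferin-ME (at Km) in 100mM KPO4; compound preincubated 10 min, NADPH regeneration added, 60 min at room temperature. Luciferin quantified by luminescence after detection reagent; normalized to 57 uM furafylline.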

[4] = Stat Signaling Pathway (AID 446; active = well fitted curve in either direction with a large enough effect, not every such curve was filed as active;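 note: ME-180 cervical cancer cells given 40 pM IL-6 alongside compound; SIE-controlled beta-lactamase reporter measured as 460/530 nm FRET emission ratio; % is set by controls: 0 for no effect and ±100 for the full control effect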); settings: ME-180 SIE beta-lactamase reporter, IL-6 stimulated, 5 h; at 7.69 µM (top of the series) unless noted
Method in brief: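 ME-180 cells carrying a SIE-driven beta-lactamase reporter are stimulated with 40 pM IL-6 for 5 h at 37C in the presence of compound. The 460/530 nm FRET substrate ratio is read after 2.5 h at RT. Data are normalised to 300 pM IL-6 and to 125 nM JAK inhibitor controls.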

[5] = biological target: Glucocorticoid receptor (Homo sapiens) (UniProt P04150); experiment: GR-GFP Redistribution (AID 450;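 active = compounds whose dose series gives a full or clear partial fitted curve of increased nuclear translocation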; note: potency is the fitted concentration of half-maximal effect); settings: U2OS GR-GFP nuclear translocation, laser cytometry, 2 h
Chain of Glucocorticoid receptor (Homo sapiens) (P04150 whole entry, looked up, the tested form may be a part): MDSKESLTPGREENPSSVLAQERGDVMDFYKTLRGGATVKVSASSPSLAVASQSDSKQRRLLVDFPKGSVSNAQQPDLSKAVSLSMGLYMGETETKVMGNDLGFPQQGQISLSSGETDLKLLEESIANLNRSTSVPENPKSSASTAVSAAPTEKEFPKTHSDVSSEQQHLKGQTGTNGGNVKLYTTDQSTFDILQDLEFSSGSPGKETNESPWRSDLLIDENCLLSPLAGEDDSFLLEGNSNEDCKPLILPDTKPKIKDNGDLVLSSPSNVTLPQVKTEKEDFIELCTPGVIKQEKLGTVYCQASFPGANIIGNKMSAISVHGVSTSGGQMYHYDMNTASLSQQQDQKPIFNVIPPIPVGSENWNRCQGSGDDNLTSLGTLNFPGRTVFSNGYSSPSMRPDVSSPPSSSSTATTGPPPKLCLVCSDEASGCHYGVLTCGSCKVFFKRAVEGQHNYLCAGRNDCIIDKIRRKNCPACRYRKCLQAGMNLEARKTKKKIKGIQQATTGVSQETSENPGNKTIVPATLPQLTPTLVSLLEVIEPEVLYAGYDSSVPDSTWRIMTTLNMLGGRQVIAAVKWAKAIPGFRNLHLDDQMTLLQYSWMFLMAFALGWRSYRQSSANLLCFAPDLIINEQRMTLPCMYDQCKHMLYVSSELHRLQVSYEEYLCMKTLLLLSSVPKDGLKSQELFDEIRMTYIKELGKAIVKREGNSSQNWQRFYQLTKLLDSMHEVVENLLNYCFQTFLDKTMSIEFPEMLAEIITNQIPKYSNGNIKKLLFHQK

[6] = biological target: Glucocorticoid receptor (Homo sapiens) (UniProt P04150); experiment: GR-EFC Redistribution (AID 451; calls by dose curve; note: potency is the fitted concentration of half-maximal effect); settings: CHO-K1 GR-EFC translocation, beta-gal luminescence, 2 h
Method in brief: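 Translocation of GR-ED fusion to nuclear EA restores b-gal, read by luminescence after 1 h room-temperature detection. Engineered CHO-K1 biosensor cells, 1,000/well, exposed 2 h at 37 C to titrations up to 46 uM final.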

[7] = biological target: 3',5'-cyclic-AMP phosphodiesterase 4B (Homo sapiens) (UniProt Q07343); experiment: qHTS Assay for Inhibitors of PDE-IV (AID 607; active = well fitted activation curve with a large enough effect in the main read-out, with a control signal flat, not every such curve was filed as active; note: % of control where 0% means no effect); settings: HEK293 ACTOne CNG channel cells, membrane potential fluorescence; series mostly up to 22.9 µM
Chain of 3',5'-cyclic-AMP phosphodiesterase 4B (Homo sapiens) (Q07343 whole entry, looked up): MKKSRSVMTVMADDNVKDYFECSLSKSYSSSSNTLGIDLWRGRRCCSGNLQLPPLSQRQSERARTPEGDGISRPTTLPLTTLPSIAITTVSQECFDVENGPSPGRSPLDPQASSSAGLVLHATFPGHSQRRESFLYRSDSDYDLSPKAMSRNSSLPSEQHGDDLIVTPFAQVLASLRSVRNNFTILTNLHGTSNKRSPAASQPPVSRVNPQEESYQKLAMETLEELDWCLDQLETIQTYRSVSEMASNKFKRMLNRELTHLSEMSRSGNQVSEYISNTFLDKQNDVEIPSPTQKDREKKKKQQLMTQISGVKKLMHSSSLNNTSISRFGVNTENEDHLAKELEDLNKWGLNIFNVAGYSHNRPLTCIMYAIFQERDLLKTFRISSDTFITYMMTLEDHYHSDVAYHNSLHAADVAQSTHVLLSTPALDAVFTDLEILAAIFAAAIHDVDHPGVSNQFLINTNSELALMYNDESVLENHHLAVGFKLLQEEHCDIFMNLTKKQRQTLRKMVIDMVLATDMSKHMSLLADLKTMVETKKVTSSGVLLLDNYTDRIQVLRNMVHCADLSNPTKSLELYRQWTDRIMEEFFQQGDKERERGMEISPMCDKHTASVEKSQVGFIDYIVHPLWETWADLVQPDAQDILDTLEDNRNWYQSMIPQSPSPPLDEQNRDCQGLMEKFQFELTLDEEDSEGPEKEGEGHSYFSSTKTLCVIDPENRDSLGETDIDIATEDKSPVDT
Method in brief: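 HEK293 ACTOne cells with CNG channel (1000/well), endogenous PDE4; membrane potential dye, compounds up to 22.9 uM final. Fluorescence Ex 535/Em 590; RO 20-1724 (100 uM final) as reference.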

[8] = biological target: ATP-dependent 6-phosphofructokinase (Trypanosoma brucei brucei) (UniProt O15648); experiment: qHTS Assay to Find Inhibitors of T. brucei phosphofructokinase: hit validation (AID 492961);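 note: luminescence reports ADP formed as PFK phosphorylates fructose-6-phosphate with ATP; % is set by controls: 0 for no effect and ±100 for the full control effect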; settings: T. brucei PFK, ADP-Glo luminescence; series mostly up to 51.4 µM
Chain of ATP-dependent 6-phosphofructokinase (Trypanosoma brucei brucei) (O15648 whole entry, looked up): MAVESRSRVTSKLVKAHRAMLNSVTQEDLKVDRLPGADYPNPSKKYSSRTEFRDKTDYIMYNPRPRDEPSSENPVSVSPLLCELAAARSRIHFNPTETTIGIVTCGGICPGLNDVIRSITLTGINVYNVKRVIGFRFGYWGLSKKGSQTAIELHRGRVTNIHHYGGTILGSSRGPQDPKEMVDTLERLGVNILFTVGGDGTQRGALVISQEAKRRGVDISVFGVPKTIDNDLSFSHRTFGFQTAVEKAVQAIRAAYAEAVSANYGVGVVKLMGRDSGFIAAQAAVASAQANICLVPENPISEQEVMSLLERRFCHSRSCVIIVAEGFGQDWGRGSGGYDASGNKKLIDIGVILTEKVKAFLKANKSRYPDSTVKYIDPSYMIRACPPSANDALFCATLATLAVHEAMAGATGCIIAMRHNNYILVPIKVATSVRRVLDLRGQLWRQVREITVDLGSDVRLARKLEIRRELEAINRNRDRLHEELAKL
Method in brief: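 Measures ADP output of PFK (1.25 nM) at 0.1 mM ATP, 0.5 mM F6P, pH 8.0 TEA buffer with 5 mM MgCl2. No-enzyme wells define full inhibition; uninhibited enzyme wells define zero.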

[9] = biological target: Ubiquitin carboxyl-terminal hydrolase 1 (Homo sapiens) (UniProt O94782); experiment: Inhibitors of USP1/UAF1: Pilot qHTS (AID 504865); settings: purified USP1/UAF1, Ub-rhodamine cleavage fluorescence; series mostly up to 114 µM;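 note: rhodamine fluorescence freed from ubiquitin-rhodamine substrate followed over time; top concentration of the series differs between compounds; % is set by controls: 0 for no effect and ±100 for the full control effect; nearly all actives have a fitted effect of over 35% in size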
Chain of Ubiquitin carboxyl-terminal hydrolase 1 (Homo sapiens) (O94782 whole entry, looked up): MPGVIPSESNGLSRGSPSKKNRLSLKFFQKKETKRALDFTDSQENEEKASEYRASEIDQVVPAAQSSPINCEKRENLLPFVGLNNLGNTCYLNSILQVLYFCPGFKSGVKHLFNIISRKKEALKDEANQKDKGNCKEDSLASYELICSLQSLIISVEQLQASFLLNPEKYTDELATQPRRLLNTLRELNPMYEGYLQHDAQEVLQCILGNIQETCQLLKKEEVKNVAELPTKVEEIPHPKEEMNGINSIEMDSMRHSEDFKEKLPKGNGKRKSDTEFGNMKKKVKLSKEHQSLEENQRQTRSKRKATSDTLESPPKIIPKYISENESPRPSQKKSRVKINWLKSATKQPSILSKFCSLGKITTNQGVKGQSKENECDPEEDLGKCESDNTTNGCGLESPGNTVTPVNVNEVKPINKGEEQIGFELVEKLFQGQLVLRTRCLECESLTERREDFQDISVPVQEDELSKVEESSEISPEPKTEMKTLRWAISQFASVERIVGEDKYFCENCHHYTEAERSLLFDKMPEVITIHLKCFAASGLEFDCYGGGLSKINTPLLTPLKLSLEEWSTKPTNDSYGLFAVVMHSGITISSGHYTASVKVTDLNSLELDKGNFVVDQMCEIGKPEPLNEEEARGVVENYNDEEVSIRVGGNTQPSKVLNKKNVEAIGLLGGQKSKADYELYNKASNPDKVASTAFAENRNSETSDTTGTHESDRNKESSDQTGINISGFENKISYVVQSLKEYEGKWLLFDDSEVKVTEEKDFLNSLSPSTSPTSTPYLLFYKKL
Method in brief: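 In 50mM HEPES pH 7.8 containing 0.5mM EDTA, 1mM TCEP, 0.1 mg/ml BSA and 0.01% Tween-20, 1nM USP1/UAF1 is exposed to compound for 15 min, then Ub-Rho (150nM final) is added and fluorescence is read over time.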

[10] = biological target: Luciferin 4-monooxygenase (Photinus pyralis) (UniProt P08659); experiment: Biochemical firefly luciferase enzyme assay for NPC (AID 624030);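 note: purified P. pyralis luciferase at 10 nM with luciferin and ATP substrate; 0% = DMSO and -100% = full luciferase inhibition by PTC124 control; nearly all actives have a fitted effect of over 70% in size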; settings: purified P. pyralis luciferase, luminescence, 5 min; series mostly up to 58.6 µM
Chain of Luciferin 4-monooxygenase (Photinus pyralis) (P08659 whole entry, looked up): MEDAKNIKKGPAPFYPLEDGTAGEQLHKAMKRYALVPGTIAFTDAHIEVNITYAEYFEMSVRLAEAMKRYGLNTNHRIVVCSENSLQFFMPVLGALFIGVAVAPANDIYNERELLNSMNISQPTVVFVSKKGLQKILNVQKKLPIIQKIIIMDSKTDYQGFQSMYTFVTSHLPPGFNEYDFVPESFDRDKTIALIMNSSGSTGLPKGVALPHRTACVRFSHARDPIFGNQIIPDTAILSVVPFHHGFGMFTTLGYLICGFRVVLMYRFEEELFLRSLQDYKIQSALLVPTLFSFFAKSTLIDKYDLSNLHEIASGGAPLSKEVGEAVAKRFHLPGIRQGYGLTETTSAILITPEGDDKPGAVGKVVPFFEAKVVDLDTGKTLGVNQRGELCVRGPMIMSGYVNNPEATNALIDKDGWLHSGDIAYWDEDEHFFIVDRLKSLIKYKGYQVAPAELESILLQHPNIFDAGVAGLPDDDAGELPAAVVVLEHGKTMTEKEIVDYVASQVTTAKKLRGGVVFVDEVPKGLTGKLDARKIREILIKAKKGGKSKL
Method in brief: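 Direct inhibition of firefly luciferase enzyme (10 nM final, 50 mM Tris Acetate) assessed by luminescence within 5 minutes. Percent activity scaled between DMSO and PTC124 positive control, with concentration-effect curves classified by fit quality and response.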

[11] = S16 Schwann cell viability assay (CellTiter-Glo assay) (AID 624031); settings: S16 rat Schwann cells viability, 24 h; series mostly up to 57.5 µM;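 note: cellular ATP luminescence as a viability measure; plate controls were DMSO-treated cells for no effect and cell-free wells for full effect; nearly all actives have a fitted effect of over 70% in size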
Method in brief: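 CellTiter-Glo ATP luminescence counter-screen in untransfected S16 rat Schwann cells, 24h compound exposure at 37 degree Celsius after overnight seeding (500-750 cells/well); response scaled between cell-free wells and DMSO (0% activity), curves classed by r2 and magnitude.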

[12] = S16 Schwann cell PMP22 intronic element firefly luciferase assay (AID 624032); settings: S16 rat Schwann cells, PMP22 element FLuc, 24 h; series mostly up to 57.5 µM;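 note: plate controls were DMSO for no effect and PTC124 positive control mean for full effect; nearly all actives have a fitted effect of over 30% in size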
Method in brief: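 Luciferase reporter of PMP22 intronic-element expression in stably transfected S16 rat Schwann cells, read by ONE-Glo luminescence after 24 h compound exposure at 37 C. Activity scaled between DMSO (0%) and positive-control PTC124; concentration-effect curves quality-classified.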

[13] = S16 Schwann cell PMP22 intronic element beta-lactamase assay (AID 624044; calls by dose curve;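 note: 0% = DMSO and -100% = potassium clavulanate positive control; nearly all actives have a fitted effect of over 15% in size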); settings: S16 rat Schwann cells, PMP22 element beta-lactamase FRET, 24 h; series mostly up to 38.3 µM
Method in brief: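 Rat S16 Schwann cells with beta-Lac driven by a PMP22 intronic element, compound-treated 24 h at 37 °C. LiveBLAzer FRET B/G read: 460 nm normalized to potassium clavulanate vs DMSO; 535 nm FRET as viability; concentration-effect curves classified.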

[14] = qHTS profiling for inhibitors of Plasmodium falciparum proliferation (AID 504749);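 note: 0% = DMSO vehicle and full inhibition = artemisinin control; nearly all actives have a fitted effect of over 60% in size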; settings: P. falciparum in erythrocytes, SYBR Green DNA, 72 h, at 28.7 µM (top of the series)
Method in brief: (§1)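 Infected RBCs, 0.3% parasitemia/2.5% Hct final; cpd 72 h, 37 C, 5% CO2; lysis buffer with saponin/triton/SYBR Green I, o/n RT dark; FI 485/535; norm. to artemisinin (0.29 uM) and DMSO.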

7G8 = experiment: as above; settings: P. falciparum in erythrocytes, SYBR Green DNA, 72 h; series mostly up to 28.7 µM
Method in brief: as §1

AA1029 = experiment: as above; settings: P. falciparum in erythrocytes, SYBR Green DNA, 72 h; series mostly up to 28.7 µM
Method in brief: as §1

AS120 = experiment: as above; settings: P. falciparum in erythrocytes, SYBR Green DNA, 72 h; series mostly up to 28.7 µM
Method in brief: as §1

ATS189 = experiment: as above; settings: P. falciparum in erythrocytes, SYBR Green DNA, 72 h; series mostly up to 28.7 µM
Method in brief: as §1

C2A = experiment: as above; settings: P. falciparum in erythrocytes, SYBR Green DNA, 72 h; series mostly up to 28.7 µM
Method in brief: as §1

CP185 = experiment: as above; settings: P. falciparum in erythrocytes, SYBR Green DNA, 72 h; series mostly up to 28.7 µM
Method in brief: as §1

CP191 = experiment: as above; settings: P. falciparum in erythrocytes, SYBR Green DNA, 72 h; series mostly up to 28.7 µM
Method in brief: as §1

CP192 = experiment: as above; settings: P. falciparum in erythrocytes, SYBR Green DNA, 72 h; series mostly up to 28.7 µM
Method in brief: as §1

CP194 = experiment: as above; settings: P. falciparum in erythrocytes, SYBR Green DNA, 72 h; series mostly up to 28.7 µM
Method in brief: as §1

CP201 = experiment: as above; settings: P. falciparum in erythrocytes, SYBR Green DNA, 72 h; series mostly up to 28.7 µM
Method in brief: as §1

CP203 = experiment: as above; settings: P. falciparum in erythrocytes, SYBR Green DNA, 72 h; series mostly up to 28.7 µM
Method in brief: as §1

CP211 = experiment: as above; settings: P. falciparum in erythrocytes, SYBR Green DNA, 72 h; series mostly up to 28.7 µM
Method in brief: as §1

CP217 = experiment: as above; settings: P. falciparum in erythrocytes, SYBR Green DNA, 72 h; series mostly up to 28.7 µM
Method in brief: as §1

CP237 = experiment: as above; settings: P. falciparum in erythrocytes, SYBR Green DNA, 72 h; series mostly up to 28.7 µM
Method in brief: as §1

CP238 = experiment: as above; settings: P. falciparum in erythrocytes, SYBR Green DNA, 72 h; series mostly up to 28.7 µM
Method in brief: as §1

CP247 = experiment: as above; settings: P. falciparum in erythrocytes, SYBR Green DNA, 72 h; series mostly up to 28.7 µM
Method in brief: as §1

CP250 = experiment: as above; settings: P. falciparum in erythrocytes, SYBR Green DNA, 72 h; series mostly up to 28.7 µM
Method in brief: as §1

CP252 = experiment: as above; settings: P. falciparum in erythrocytes, SYBR Green DNA, 72 h; series mostly up to 28.7 µM
Method in brief: as §1

C[N+]1(C)C2CC[C@H]1CC(OC(=O)[C@@H](CO)c1ccccc1)C2 (stereo partly drawn)
inactive: Potency [1] > 11.4 µM | activity change, negative = inhibition [2] 4% | Potency [3] | activity, negative = inhibition [4] 7.35% | Potency [5] > 46 µM | Potency [6] > 9.22 µM | outcome [7] | outcome [8] | Potency [9] | outcome [10] | outcome [11] | outcome [12] | outcome [13] | activity, negative = inhibition ([14]; parasite line A) 0.517% | activity, negative = inhibition ([14]; parasite line B) -9.85% | Potency (7G8) | Potency (AA1029) | Potency (AS120) | Potency (ATS189) | Potency (C2A) | Potency (CP185) | Potency (CP191) | Potency (CP192) | Potency (CP194) | Potency (CP201) | Potency (CP203) | Potency (CP211) | Potency (CP217) | Potency (CP237) | Potency (CP238) | Potency (CP247) | Potency (CP250) | Potency (CP252)

— PubChem BioAssay (NCATS)
